JMJD2A Tudor inh = JMJD2A Tudor domain (human) inhibition; O75164; AlphaScreen JMJD2A-Tudor / H3K4me3 peptide binding; Potency, µM (doses to about 114 µM), without a hit: at the highest dose activity change, negative = inhibition, hits mostly inhibitors; hit rate 4.4% among 390,000; further: on the % scale 0 is the no-effect control and ±100 the full control effect; nearly all actives have a fitted effect of over 50% in size
Target sequence (O75164 whole entry, looked up, the tested form may be a part): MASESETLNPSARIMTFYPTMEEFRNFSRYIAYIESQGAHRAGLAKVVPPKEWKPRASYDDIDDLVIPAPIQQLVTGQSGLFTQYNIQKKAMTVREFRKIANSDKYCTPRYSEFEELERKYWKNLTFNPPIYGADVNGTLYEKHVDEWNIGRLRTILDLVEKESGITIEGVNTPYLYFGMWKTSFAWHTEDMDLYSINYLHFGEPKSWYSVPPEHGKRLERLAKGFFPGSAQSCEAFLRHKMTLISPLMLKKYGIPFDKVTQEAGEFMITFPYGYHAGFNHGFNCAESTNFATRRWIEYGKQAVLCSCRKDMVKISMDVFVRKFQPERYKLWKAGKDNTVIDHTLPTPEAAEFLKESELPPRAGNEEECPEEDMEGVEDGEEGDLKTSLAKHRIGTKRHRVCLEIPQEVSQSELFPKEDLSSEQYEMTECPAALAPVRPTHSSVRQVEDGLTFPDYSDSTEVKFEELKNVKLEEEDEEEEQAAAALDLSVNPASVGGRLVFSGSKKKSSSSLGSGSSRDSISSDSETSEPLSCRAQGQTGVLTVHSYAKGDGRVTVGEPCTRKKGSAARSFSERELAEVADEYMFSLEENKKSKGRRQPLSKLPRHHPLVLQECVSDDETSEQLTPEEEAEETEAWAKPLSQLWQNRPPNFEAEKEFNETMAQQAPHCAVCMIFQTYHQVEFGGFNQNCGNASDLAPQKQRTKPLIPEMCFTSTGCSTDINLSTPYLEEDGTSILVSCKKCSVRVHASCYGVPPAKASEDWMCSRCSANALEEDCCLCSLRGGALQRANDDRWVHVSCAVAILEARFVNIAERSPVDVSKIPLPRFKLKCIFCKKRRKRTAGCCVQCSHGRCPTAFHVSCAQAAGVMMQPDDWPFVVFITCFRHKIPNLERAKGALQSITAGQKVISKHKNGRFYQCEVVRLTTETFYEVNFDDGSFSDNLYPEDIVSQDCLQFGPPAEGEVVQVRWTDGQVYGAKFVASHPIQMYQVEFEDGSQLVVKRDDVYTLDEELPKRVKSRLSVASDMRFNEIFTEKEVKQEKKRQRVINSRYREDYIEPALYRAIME
VDR inhibitor = inhibitors of human vitamin D receptor | P11473 | VDR-SRC2-3 peptide fluorescence polarization, 2 h | Potency, µM, without a hit: max response, negative = inhibition, usual class: inhibitors | hit rate 0.93% among 400,000 | AID 504847; further: on the % scale 0 is the no-effect control and ±100 the full control effect
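Measured by FP: displacement of SRC2-3 coactivator peptide from VDR by library compounds, following a two-hour ambient incubation.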
PLK1 PBD inh = PLK1 (human) polo-box domain binding inhibition. Potency, µM, for inactives: max response, negative = inhibition, usual class: inhibitors. P53350. hit rate 2.8% among 360,000. Plk1 PBD binding of FITC phosphopeptide, fluorescence polarization; further: series mostly up to about 57 µM; on the % scale 0 is the no-effect control and ±100 the full control effect; nearly all actives have a fitted effect of over 65% in size
BAZ2B block = inhibitors of human BAZ2B bromodomain. Q9UIF8. AlphaScreen BAZ2B-H3K14Ac peptide displacement. Potency, µM (series often up to 114 µM), for inactives: at the highest dose activity change, negative = inhibition, actives largely listed as inhibitors. hit rate 4.4% among 360,000. AID 504333; further: on the % scale 0 is the no-effect control and ±100 the full control effect; nearly all actives have a fitted effect of over 60% in size
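Protein-peptide AlphaScreen: BAZ2B 50 nM, b-H3K14Ac 50 nM, 1x PBS pH 7.4 + 0.01% Tween-20. Preincubation 30 min RT; cpd 30 min RT (top 110 uM); beads 20 min RT, light-protected.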
L3MBTL1 block = inhibitors of human L3MBTL1. Q9Y468. AlphaScreen L3MBTL1–H3K9me1 peptide binding. Potency, µM (series often up to 57.1 µM), for inactives: top-dose activity, negative = inhibition, actives largely listed as inhibitors. hit rate 0.66% among 230,000. AID 485360; further: on the % scale 0 is the no-effect control and ±100 the full control effect; nearly all actives have a fitted effect of over 60% in size
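Displacement of a biotinylated histone H3(1-15) peptide monomethylated at Lys9 (75 nM) from L3MBTL1 (50 nM) was measured by AlphaScreen after a 30 min room-temperature compound incubation; cefsulodin titration served as intraplate control.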
HP1b binding inh = inhibitors of HP1-beta chromodomain binding to methylated histone tails | Potency, µM (top dose mostly 114 µM), inactives show at the top dose activity change, negative = inhibition, hits mostly inhibitors | AlphaScreen HP1-beta / biotin-H3K9me3 peptide binding | hit rate 0.56% among 390,000 | P83916; further: nearly all actives have a fitted effect of over 70% in size
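Compound inhibition of the preformed complex between 50 nM HP1-beta and 50 nM biotinylated H3K9me3 peptide was read by AlphaScreen. Buffer was PBS pH 7.4 with 0.01% Tween-20. Incubations ran 30 min at room temperature, with 10 ug/mL donor/acceptor beads.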
TbPYK confirm = confirmation of Trypanosoma brucei pyruvate kinase inhibitors; Potency, µM (highest dose often 76.9 µM), inactives show at the highest dose activity change, negative = inhibition, actives largely listed as inhibitors; shares compounds with PLK1 PBD inh; recombinant TbPYK, Kinase-Glo ATP luminescence; AID 720569; hit rate 67% among 890; further: on the % scale 0 is the no-effect control and ±100 the full control effect; nearly all actives have a fitted effect of over 70% in size
TbPYK orthogonal = TbPYK inhibition, orthogonal confirmation. AID 720584. Potency, µM (highest dose often 76.9 µM), for inactives: at the highest dose activity change, negative = inhibition, hits mostly inhibitors. shares compounds with PLK1 PBD inh. hit rate 62% among 890. recombinant TbPYK, ADP-Glo luminescence, 60 min; further: on the % scale 0 is the no-effect control and ±100 the full control effect; nearly all actives have a fitted effect of over 75% in size
Active calls of the source: *; ? = inconclusive; · = no result given; [ ] = another dose, or the depositor's remark. Rows were chosen to be rich in hits. Some 6.9% of all compounds tested hit in one or more screens of this group. The call rests on the fitted dose curve; in most records, active means well fitted curve in the direction sought with a large enough effect; inconclusive means small, poorly fitted or top-dose-only effect, or another doubt; inactive means no such curve, though single readings can be large; an effect the other way counts as inactive or inconclusive. Potency means the concentration at half of the fitted maximal effect.

SMILES	JMJD2A Tudor inh	VDR inhibitor	PLK1 PBD inh	BAZ2B block	L3MBTL1 block	HP1b binding inh	TbPYK confirm	TbPYK orthogonal
C[C@@H]1CCCCO[C@H](CN(C)C(=O)C2CCCCC2)[C@@H](C)CN([C@H](C)CO)C(=O)c2cc(N(C)C)ccc2O1	·	·	?	·	·	·	28.2µM*	?
Cc1cc(NS(=O)(=O)c2ccc(NC(=O)Cc3ccc(Cl)c(Cl)c3)cc2)no1	6.9%	-9.3%	-3.3%	-29.0%	2.1%	45.6%	·	·
O=C1c2sc3nc4ccccc4n3c2C(=O)N1c1ccccc1Cl	-25.5%	-4.0%	11.9µM*	?	·	?	6.31µM*	15.8µM*
CC(C)n1c(=O)[nH][nH]c1=S	8.91µM*	50.1µM*	10.6µM*	50.1µM*	1.7%	12.6µM*	1µM*	2.51µM*
COc1ccc(Cn2c(C(=O)O)c(CNCc3ccccc3F)c3ccc(OC)cc32)cc1	-11.0%	1.0%	·	?	·	28.2%	·	·
CC(=O)NS(=O)(=O)c1ccc(NC(=O)/C=C/c2ccc(C)o2)cc1	35.5µM*	-16.9%	21.2µM*	-20.3%	?	?	5.01µM*	7.94µM*
Cc1ccc(-c2nc3ccccc3n2C)o1	-19.7%	-18.7%	-10.7%	-26.1%	·	14.9%	?	-7.0%
Cc1ccc(S(=O)(=O)N(C(=O)c2ccco2)c2cc3sc(=O)oc3c3ccccc23)cc1	?	20µM*	-6.6%	?	-9.9%	?	-29.0%	?
O=C(NCCCNC(=O)c1cccs1)c1cccs1	?	?	2.67µM*	8.5%	0.8%	?	-4.7%	-9.0%
Fc1cccc(C[n+]2csc3ccccc32)c1	79.4µM*	31.6µM*	23.8µM*	?	-11.8%	18.2%	?	12.6µM*
CCN1CCN(c2nc(C)nc3c2sc(=S)n3C)CC1	?	25.1µM*	2.99µM*	-4.6%	11.5%	-13.9%	5.62µM*	15.8µM*
CC(=O)c1ccccc1OCC(O)CN1CCN(CCN2C(=O)c3cccc4cccc(c34)C2=O)CC1 (stereo not drawn)	-26.9%	-2.3%	-16.5%	-29.2%	-8.5%	17.3%	·	·
COc1ccccc1NS(=O)(=O)c1ccc2c(c1)CCC(=O)N2	7.5%	·	·	·	·	·	·	·
C=CCN1C(=O)C2(NNc3ccccc3O2)c2ccccc21 (stereo not drawn)	?	1.6%	12.0%	?	·	-7.4%	·	·
CCc1ccc(-n2c(SCC(=O)Nc3ccc(C(=O)O)cc3)nnc2-c2ccncc2)cc1	-6.1%	-4.8%	-18.2%	-11.0%	3.5%	56.9%	·	·
O=C1c2sc3nc4n(c(=O)c3c2CCC1Br)CCCCC4 (stereo not drawn)	7.94µM*	?	-1.2%	50.1µM*	-8.2%	?	3.98µM*	5.62µM*
CCCCN(C(=O)c1cc2ccccc2o1)c1c(N)n(CCC)c(=O)[nH]c1=O	-11.1%	-9.1%	-4.5%	0.4%	4.2%	20.0%	·	·
Cc1ccc(NC(=O)CSCC(=O)Nc2ccccc2N2CCCC2)cc1	-29.8%	-5.0%	-0.2%	43.3%	-11.6%	-8.5%	·	·
Cc1ccc(S(=O)(=O)N(C)C[C@H]2OCCCC[C@@H](C)Oc3ccc(N(C)C)cc3C(=O)N([C@H](C)CO)C[C@@H]2C)cc1	·	·	-9.0%	·	·	·	7.08µM*	7.94µM*
Cc1ccc(-c2csc3ncn(-n4c(C)ccc4C)c(=O)c23)o1	?	?	?	?	-3.0%	-6.1%	-23.7%	?
CCOC(=O)CCC(NC(=O)CCCCCCCC(=O)NC(CCC(=O)OCC)C(=O)OCC)C(=O)OCC (stereo not drawn)	3.3%	-10.0%	-3.5%	14.5%	6.8%	33.8%	·	·
CCOC(=O)c1nc(Nc2ccc(C(=O)OCC(C)C)cc2)c2ccccc2n1	-4.5%	30.4%	·	-1.2%	·	38.2%	·	·
CCN(CC)c1ccc(C(=C2C=CC(=[N+](CC)CC)C=C2)c2ccc(S(=O)(=O)O)cc2S(=O)(=O)[O-])cc1	?	57.1%	-13.2%	·	·	22.4µM*	15.8µM*	2.3%
Cc1nc2sc(C(N)=O)c(N)c2c(-c2ccc(Br)cc2)c1C(=O)Nc1ccc(Cl)cc1	1.4%	-20.1%	·	-52.6%	·	15.9%	·	·
COc1cc(C(=O)NCC(c2ccc(N(C)C)cc2)N2CCCC2)cc(OC)c1OC (stereo not drawn)	-31.1%	-4.9%	·	-26.9%	·	13.0%	·	·
SMILES	JMJD2A Tudor inh	VDR inhibitor	PLK1 PBD inh	BAZ2B block	L3MBTL1 block	HP1b binding inh	TbPYK confirm	TbPYK orthogonal
CC(=O)Nc1ccc2c(c1)Cc1cc(N3C(=O)C=CC3=O)ccc1-2	7.08µM*	28.2µM*	2.99µM*	·	·	?	8.91µM*	6.31µM*
CCOc1ccc(S(=O)(=O)N(C(=O)c2ccco2)c2cc3sc(=O)oc3c3ccccc23)cc1	?	31.6µM*	?	?	-4.8%	?	?	?
Cn1ncc(Br)c1C(=O)NC(=S)N1CCN(c2ccccn2)CC1	-13.0%	10.0%	-0.1%	-8.9%	-6.5%	35.3%	28.2µM*	31.6µM*
CCC(CO)Oc1cc(NCc2ccccc2O)c2ncn(C(C)C)c2c1 (stereo not drawn)	?	-10.5%	-8.2%	·	-12.4%	-17.1%	·	·
O=P(c1ccccc1)(c1ccccc1)c1ccccc1C(Br)Br	·	·	-10.6%	·	·	·	22.4µM*	31.6µM*
COc1ccc(Cl)cc1NC(=O)C/C(C)=N/NC(=O)CCc1ccccc1	-23.9%	-8.4%	-8.3%	-11.0%	·	23.3%	·	·
CC(C)Oc1ccc(CNS(=O)(=O)c2cnc(N)nc2)cc1	-12.3%	2.6%	·	0.3%	·	21.7%[57 µM]	·	·
CC(C)(C)c1ccc(C(=O)N2CCC(c3nc4ccccc4o3)CC2)cc1	-14.9%	-7.3%	·	-7.5%	·	29.3%	·	·
CCOCCCNC(=O)c1cc2c(s1)-c1ccccc1SC2	-3.3%	?	26.7µM*	3.3%	·	15.4%	10µM*	12.6µM*
O=c1cnc2cnc(Oc3ccccc3)nc2n1CCc1ccccc1	·	-5.4%	·	·	·	·	·	·
Cn1c(=O)c2c(nc(SCC(=O)O)n2Cc2cc3c(cc2Cl)OCO3)n(C)c1=O	44.7µM*	-5.2%	-5.6%	?	·	58.1%	2µM*	3.98µM*
COc1cc(C2CC(=O)N3CN(Cc4ccco4)CSC3=C2C#N)ccc1OCc1ccccc1 (stereo not drawn)	22.4µM*	?	?	44.7µM*	-12.8%	?	?	1µM*
COc1ccc(F)cc1S(=O)(=O)Nc1ccc(C)cc1	0.4%	-6.0%	-6.9%	3.6%	12.6%	10.6%	·	·
c1ccc(C[n+]2csc3ccccc32)cc1	?	39.8µM*	3.77µM*	?	-12.4%	23.1%	?	14.1µM*
O=C1N=C(c2ccccc2)S/C1=C\c1cccs1	22.4µM*	?	23.8µM*	?	·	-74.0%	4.47µM*	6.31µM*
